IL-2 act: qHTS of IL-2 Activators; IL-2 activation reporter assay, cell-based qHTS; stimulated with anti-CD3/CD4/CD28 beads; in transgenic mouse T cells; activation, % (series mostly up to about 46 µM); 0.065% of 360,000 active; AID 652025, 2013; in the data active = activation above about 50%; inconclusive = mostly about 30% to 49%; also: 0% is about no effect
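Unstimulated transgenic mouse T cells; 60-min compound exposure; bead-based TCR/CD4/CD28 stimulation; 18 h culture, 37 degrees C; dual fluorescence (EGFP, DsRed) plate cytometry.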
BRCA1 expr act: qHTS Assay to Identify Small Molecule Activators of BRCA1 Expression | MCF7-BRCA1-FFLuc reporter, luminescence, 48 h; response scale: scaled: vehicle 0%, 10 µM genistein 100% | Potency, µM (doses to about 46.1 µM), for inactives: top-dose activation, most hits filed as activators | 1.1% of 380,000 active; also: potency is read from the fitted curve at half-maximal effect; nearly all actives have a fitted effect of over 80% in size
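Using MCF7 cells harboring a BRCA1 firefly luciferase reporter, plated 2 h before compound pinning, the screen measured luminescence after 48 h incubation. Responses were normalized to DMSO and 10 microM genistein, then fitted for concentration-effect.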
PKM2 act: qHTS Assay for Activators of Human Muscle isoform 2 Pyruvate Kinase; purified PKM2, Kinase-Glo ATP luminescence, activation; response scale: 0% is enzyme alone, no compound; Pyruvate kinase PKM (Homo sapiens), P14618; Potency, µM (top dose mostly 57.5 µM), without a hit: at the highest dose activation, hits mostly activators; 0.34% of 260,000 active; also: potency is read from the fitted curve at half-maximal effect; % is scaled to controls: 0 for no effect and ±100 for the full control effect; nearly all actives have a fitted effect of over 55% in size
Target sequence (P14618 whole entry, looked up, canonical isoform): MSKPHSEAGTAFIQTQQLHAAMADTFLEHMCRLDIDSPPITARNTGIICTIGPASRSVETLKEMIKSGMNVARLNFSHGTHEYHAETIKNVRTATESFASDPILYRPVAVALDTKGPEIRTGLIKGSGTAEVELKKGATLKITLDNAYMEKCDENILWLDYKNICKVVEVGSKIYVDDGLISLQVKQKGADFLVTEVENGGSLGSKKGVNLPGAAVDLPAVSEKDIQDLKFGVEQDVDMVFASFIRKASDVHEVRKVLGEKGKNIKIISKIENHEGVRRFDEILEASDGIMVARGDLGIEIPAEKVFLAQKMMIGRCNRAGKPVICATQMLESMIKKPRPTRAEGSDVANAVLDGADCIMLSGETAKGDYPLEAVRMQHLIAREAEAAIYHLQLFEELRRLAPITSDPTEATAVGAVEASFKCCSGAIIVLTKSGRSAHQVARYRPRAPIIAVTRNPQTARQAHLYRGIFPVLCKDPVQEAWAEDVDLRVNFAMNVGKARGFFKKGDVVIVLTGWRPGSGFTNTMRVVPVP
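hPK-M2, >95% pure; 0.1 mM ADP / 0.5 mM PEP final; imidazole pH7.2 buffer w/ 7 mM MgCl2, 50 mM KCl; 1 h RT; Kinase-Glo lum. Intermediate enzyme activity for dual inhibitor/activator qHTS.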
Apoferritin bind: qHTS Assay for Identification of Novel General Anesthetics | Ferritin light chain (Equus caballus), P02791 | apoferritin/1-aminoanthracene competitive binding, fluorescence | Potency, µM (highest dose often 77.5 µM), for the others: top-dose activity change, negative = displacement, usual class: inhibitors | 0.074% of 350,000 active | AID 485281, 2010; also: potency is read from the fitted curve at half-maximal effect; % is scaled to controls: 0 for no effect and ±100 for the full control effect; nearly all actives have a fitted effect of over 20% in size
Target sequence (P02791 2-175 limits assumed): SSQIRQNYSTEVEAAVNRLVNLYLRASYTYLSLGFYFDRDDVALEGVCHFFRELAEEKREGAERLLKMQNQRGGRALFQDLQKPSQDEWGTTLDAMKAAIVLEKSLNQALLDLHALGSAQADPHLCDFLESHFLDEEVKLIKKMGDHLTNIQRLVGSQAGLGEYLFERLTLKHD
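Horse-spleen apoferritin (10 uM) was mixed with 50% saturated 1-aminoanthracene in PBS, exposed to compounds for 10 min at room temperature, and read for fluorescence (ex 380 nm, em 535 nm). Competitive displacement was fitted with a four-parameter Hill equation.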
Integrin act MD: qHTS for Activators of Integrin-Mediated Alleviation for Muscular Dystrophy | alpha7betagal myoblasts, beta-gal FDG fluorescence, 48 h | 0.064% of 350,000 active | Potency, µM (series often up to 38.3 µM), without a hit: top-dose activation, usual class: activators | AID 624291, 2012;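 also: potency is read from the fitted curve at half-maximal effect; 100% = response of the positive control SU9516; nearly all actives have a fitted effect of over 60% in size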
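alpha7betagal+/- myoblasts (passage 13, 250/well) treated 48 h at 37C with compounds at 1:260 dilution of DMSO stock. Lysed, then beta-galactosidase activity read as FDG fluorescence (ex 480/em 540) after 30 min, with pre-read for autofluorescence.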
Starred values were filed as active, the others as inactive; i = inactive; ? = inconclusive; / = no result given; [ ] = remark or other dose. Most compounds without a hit are left out; they make up all but 1.3% or so of the library. Unless noted, calls follow the shape of the dose curve; as a rule, active = well fitted curve in the direction sought with a large enough effect; inconclusive = small, poorly fitted or top-dose-only effect, or another doubt; inactive = no such curve, though single readings can be large; an effect the other way counts as inactive or inconclusive.

SMILES	IL-2 act	BRCA1 expr act	PKM2 act	Apoferritin bind	Integrin act MD
CCOc1cccc(C2C=C(c3ccc4c(c3)OCO4)NC(c3ccccc3Cl)N2)c1O (stereo not given)	/	4.1%	/	/	/
Cc1ccc(OCc2nc(-c3ccccn3)no2)cc1	-1.7	?	-6.9%	-17.5%	21.1%
O=C(NNC(=S)Nc1ccccc1Cl)c1ccccc1Br	2.9	8.91µM*	-19.4%	-4.0%	3.9%
O=C(N=c1ccn(-c2nc3ccccc3nc2NS(=O)(=O)c2ccc(Cl)cc2)cc1)c1cccs1	244.0*	0.9%	-0.6%	2.0%	5.4%
CC(=O)N1c2ccccc2CC1C(=O)N1CCN(c2cccc(C)c2C)CC1 (stereo not given)	/	/	/	8.2%	/
COc1ccc(NC(=O)c2cccc(N3C(=O)c4ccc(C(=O)Nc5ccc(OC)c(O)c5)cc4C3=O)c2)cc1O	1.8	-16.1%	-6.3%	-9.0%	4.47µM*
O=c1oc2ccccc2cc1-c1nnc(NCc2ccco2)s1	0.2	4.9%	0.8%	183.8%	-21.4%
CC(=O)c1cccc(NC(=O)Cn2c(=O)oc3cc(S(=O)(=O)NCc4ccccc4)ccc32)c1	/	/	/	-21.3%	/
O=C(NC(=O)c1ccc(F)cc1F)Nc1ccc(Cl)cc1	-0.6	2.82µM*	-5.7%	-9.3%	29.4%
CC(C)(C)c1cccc(S(=O)(=O)N2CCN(c3nc(-c4cccs4)nc4ccccc34)CC2)c1	/	0.0%	/	/	/
COc1ccc2c(c1)c1ncn(Cc3ccco3)c(=O)c1n2C	0.1	37.6%	1.26µM*	-2.9%	-17.7%
COc1cc(Br)c(CC(=O)NO)cc1OC	/	14.0%	/	/	/
CSc1nc(-c2ccco2)nn1S(=O)(=O)c1ccc(C)cc1	-2.6	0.0%	1.7%	-8.7%	9.5%
O=C(CSc1nnc(NC2CCCCC2)s1)Nc1ccc2c(c1)C(=O)c1ccccc1C2=O	-0.6	4.47µM*	-3.3%	-9.0%	5.3%
Cn1cc(Cl)c(C(=O)Nc2nc3ccc(Cl)cc3s2)n1	0.1	12.6µM*	4.1%	-12.1%	-9.3%
CCOC(=O)C1=C(COC(=O)c2cccc(N(C)C)c2)NC(=O)NC1C (stereo not given)	-4.0	4.47µM*	/	/	-12.8%
CN(C)c1ccc(-c2nc(NCc3cccnc3)c3ccccc3n2)cc1	/	/	/	-3.9%	/
O=C(CCNC(=O)c1ccc([N+](=O)[O-])cc1)NCCC1=CCCCC1	-0.5	-13.3%	/	/	-13.9%
O=C1OC(c2ccccc2)=C/C1=C\N1CCOCC1	0.8	?	13.3%	-19.1%	15.3%
CC(C)C(=O)N1CCN(c2nc3ccc(Cl)cc3s2)CC1	2.1	5.01µM*	/	-5.0%	4.4%
Cc1ccc(S(=O)(=O)C/N=C(/NC(=S)N(c2ccccc2)c2ccccc2)c2ccccc2)cc1	-1.7	-0.2%	-21.6%	14.1µM*	18.0%
COc1ccc([C@H]2Cc3cc(O)cc(O)c3C(=O)O2)cc1O	0.9	10µM*	/	/	18.1%
COc1ccc(S(=O)(=O)N2CCN(C(=S)NCCc3ccccc3)CC2)cc1	-3.1	-35.1%	0.3%	1.8%	-23.8%
O=C(NCc1cccs1)c1cc2c(s1)CCCC2	3.6	12.6µM*	6.9%	-14.2%	-0.6%
O=C(c1ccc(OCC2CCCO2)cc1)N1CCc2ccccc2C1 (stereo not given)	-2.1	11.2µM*	-1.7%	-21.6%	5.3%
SMILES	IL-2 act	BRCA1 expr act	PKM2 act	Apoferritin bind	Integrin act MD
Cc1cc(NC(=O)CSc2nc3c(cc2C#N)CCC3)no1	2.9	0.0%	2.51µM*	-0.2%	7.9%
O=C(N/N=C/C=C\c1ccco1)c1cccs1	0.9	7.08µM*	19.5%	-13.9%	-18.7%
CN(C)c1nc(NC2CCC(NC(=O)c3ccc(F)c(F)c3)CC2)nc2ccccc12 (stereo not given)	/	/	/	-1.9%	/
Cc1ccnc(NC(=O)CCCc2ccccc2)c1	0.3	11.2µM*	-12.5%	3.9%	0.9%
COc1ccc(-c2csc(NC(=O)CC(C)C)n2)cc1	-3.3	8.91µM*	-2.4%	-9.1%	-5.2%
COc1cc(OC)c(/C=C/c2ccc3ccccc3[n+]2[O-])c(OC)c1	/	0.0%	/	/	/
Cc1ccc(C)c(NC(=S)Nc2ncccc2C)c1	-2.4	7.94µM*	-0.2%	-17.1%	-18.9%
Cc1nc(Nc2ccccc2)sc1C(=O)Nc1ccccc1	-0.7	6.31µM*	-0.6%	6.6%	-3.7%
C[C@@]12CCc3occc3[C@H]1CC[C@@]13C[C@@H](CC[C@H]12)[C@@](O)(CO)C3	/	/	/	3.7%	/
CC(=O)c1cccc(NC(=O)c2cc(C)nc3c2c(C)nn3-c2cccc(Cl)c2C)c1	/	/	/	-11.9%	/
Cc1ccc(NC(=O)CCOc2ccccc2)cc1	7.1	7.08µM*	/	1.0%	0.0%
CCCCCCCCCCN(CCCCCCCCCC)c1ccc(/C=C/c2ccnc3ccccc23)cc1	/	2.2%	/	/	/
O=C(NCCCCCCNC(=O)c1cccs1)c1cccs1	-0.4	10.8%	-8.3%	-4.2%	-3.1%
COc1ccc(-c2cc3ccc(OC)cc3cn2)cc1	-0.5	?	/	/	12.3%
O=C(/C=C/c1ccc(Br)cc1)NC(=O)c1ccccc1O	2.2	74.2%	1.4%	-7.6%	-27.3%
O=C(NCc1cccc(CNC(=O)C(=O)NCC2CCCO2)c1)C(=O)NCC1CCCO1 (stereo not given)	-0.8	0.0%	18.8%	0.1%	-0.4%
CC1(C)C(=O)OC(C(=O)c2ccc(C(C)(C)C)cc2)C(C)(C)C1=O (stereo not given)	1.2	1.6%	5.4%	20µM*	-0.2%
Nc1nnc(SCC(=O)c2ccc3c(c2)NC(=O)CO3)s1	2.0	-3.6%	28.2µM*	-8.5%	0.7%
Nc1nnc(-c2cc3ccccc3oc2=O)s1	0.6	7.94µM*	14.4%	252.9%	27.2%
COc1ccc(-c2csc(NC(=O)c3c(OC)cccc3OC)n2)cc1	0.0	-5.7%	-0.6%[11.5 µM]	35.6%	1.5%
CCCC[C@H](NC(=O)[C@@H]1CCCN1C(=O)[C@H]1CCCN1C(=O)[C@H](Cc1ccccc1)NC(=O)[C@@H](Cc1c[nH]c2ccccc12)NC(=O)[C@H](C)NC(=O)[C@H](CCCN=C(N)N)NC(=O)OC(C)(C)C)C(N)=O	/	/	/	6.5%	/
COc1ccc(NC(=O)CSc2nc(SC)ns2)cc1	-0.1	4.47µM*	/	0.3%	-20.9%
CN=Cc1nc(-c2ccccc2)oc1O	-0.5	?	1.3%	-2.2%	20.5%
CNc1nc(-c2ccc3c(c2)CCN3C(=O)c2ccccc2C)cs1	-2.0	2µM*	-1.7%	-7.6%	0.5%
CCN(CC)Cc1c(O)ccc2cc(-c3nc4ccccc4n3C)c(=O)oc12	-4.7	11.2µM*	/	i	-10.7%
O=C1/C(=C/c2cccnc2)CCc2c1[nH]c1ccccc21	-3.4	?	2.5%	?	12.2%
CCCNC(=O)OC[C@H]1O[C@@H](CCO/N=C2/[C@H]3O[C@@H]3[C@@H](O)[C@H]3[C@H]2CCn2c(=O)n(-c4ccccc4)c(=O)n23)C=C[C@@H]1Oc1ccc(OC)cc1	/	/	/	-2.3%[15.3 µM]	/
O=C(Nc1ccc(NC(=O)c2sc3ccccc3c2Cl)cc1Cl)c1ccco1	-4.3	7.94µM*	1.1%	-5.3%	-34.1%
